Source: PubChem BioAssay
FBPA Giardia inh: Giardia lamblia aldolase inhibition; AID 2451; Potency, µM (titrated, usually from 59.6 µM), for inactives: at the highest dose activity, negative = inhibition, most hits filed as inhibitors; A8B2U2; 290,000 compounds, 0.71% hits; purified Giardia FBPA; further: on the % scale 0 is the no-effect control and ±100 the full control effect; nearly all actives have a fitted effect of over 55% in size
Target sequence (A8B2U2 whole entry, looked up): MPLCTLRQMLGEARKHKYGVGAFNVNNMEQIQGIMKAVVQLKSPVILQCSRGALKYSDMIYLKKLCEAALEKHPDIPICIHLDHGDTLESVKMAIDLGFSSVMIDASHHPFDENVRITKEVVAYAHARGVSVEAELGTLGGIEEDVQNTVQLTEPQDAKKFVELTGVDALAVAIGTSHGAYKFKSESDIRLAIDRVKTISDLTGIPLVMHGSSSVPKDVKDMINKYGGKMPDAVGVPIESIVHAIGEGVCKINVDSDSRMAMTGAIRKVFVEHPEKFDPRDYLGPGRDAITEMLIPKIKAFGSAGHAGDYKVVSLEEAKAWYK
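Giardia FBPA (40 nM reagent) was preincubated 10 min at RT with compound (up to 57.5 uM final), then substrate plus GAPDH/TPI/NAD/arsenate coupling system with diaphorase/resazurin was added; resorufin fluorescence (525/598 nm) was read after 20 min.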
RE007 growth inh: less growth of the S. pombe RE007 Vpr strain; Potency, µM (series often up to 92.2 µM), for the others: at the highest dose activity change, negative = less growth, usual class: inhibitors; S. pombe RE007 Vpr strain, BacTiter-Glo ATP luminescence, 24 h; AID 651644; 360,000 compounds, 0.21% hits; active means well fitted falling curve with a large enough effect; inconclusive means small, poorly fitted or top-dose-only effect; inactive means no such curve, though single readings can be large or run the other way; further: on the % scale 0 is the no-effect control and ±100 the full control effect; nearly all actives have a fitted effect of over 50% in size
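Fission yeast RE007 carrying one integrated HIV-1 vpr copy, seeded at OD 0.01 in PMG+AL medium with 23 nL pinned compound. Grown 24 h at 30 degrees; viability read by BacTiter-Glo luminescence after 5 min.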
Tb PYK inh: inhibitors of Trypanosoma brucei pyruvate kinase; Q57TT1; TbPYK enzyme, Kinase-Glo Plus ATP luminescence, 45 min; Potency, µM (series often up to 76.8 µM), for the others: at the highest dose activity, negative = inhibition, hits mostly inhibitors; 410,000 compounds, 0.12% hits; further: on the % scale 0 is the no-effect control and ±100 the full control effect; nearly all actives have a fitted effect of over 50% in size
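T. brucei PYK with substrate was exposed to pin-transferred compounds across a concentration series, then started with 130 uM ADP (final). After 45 min at room temperature, Kinase-Glo Plus luminescence was read, normalized and curve-fitted.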
Sm TGR inh: S. mansoni TGR enzyme inhibition. Q962Y6. AID 485364. Potency, µM (top dose mostly 114 µM), for inactives: top-dose activity change, negative = inhibition, hits mostly inhibitors. 360,000 compounds, 3% hits. purified TGR, DTNB reduction, TNB absorbance 405 nm; further: on the % scale 0 is the no-effect control and ±100 the full control effect; nearly all actives have a fitted effect of over 60% in size
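TGR 20 nM + NADPH 100 uM (dispensed conc.), cpd preinc 15 min RT; start with NADPH (500 uM addition) then DTNB (15 mM addition). Kinetic TNB absorbance, 405 nm filter. Four-parameter Hill fit across titration.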
NS1 function inh: inhibitors of influenza NS1 protein function | 270,000 compounds, 0.4% hits | AID 2326 | Potency, µM (doses to about 46.1 µM), for the others: at the highest dose activity, positive = more growth; calls by dose curve; further: actives are rising curves; nearly all actives have a fitted effect of over 50% in size
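S. cerevisiae expressing influenza A NS1, grown in glucose, washed, then diluted 1:100 into pH 6.0 -URA galactose medium with 23 nl compound. Growth recovery read as OD600; NS1-free strain serves as control.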
LmPK inh: blocks Leishmania mexicana pyruvate kinase activity; 290,000 compounds, 0.37% hits; Potency, µM (series often up to 57.5 µM), for inactives: top-dose activity change, negative = inhibition, actives largely listed as inhibitors; purified LmPK, Kinase-Glo ATP luminescence, 1 h; AID 1721; further: on the % scale 0 is the no-effect control and ±100 the full control effect
Target sequence (Q27686 whole entry, looked up): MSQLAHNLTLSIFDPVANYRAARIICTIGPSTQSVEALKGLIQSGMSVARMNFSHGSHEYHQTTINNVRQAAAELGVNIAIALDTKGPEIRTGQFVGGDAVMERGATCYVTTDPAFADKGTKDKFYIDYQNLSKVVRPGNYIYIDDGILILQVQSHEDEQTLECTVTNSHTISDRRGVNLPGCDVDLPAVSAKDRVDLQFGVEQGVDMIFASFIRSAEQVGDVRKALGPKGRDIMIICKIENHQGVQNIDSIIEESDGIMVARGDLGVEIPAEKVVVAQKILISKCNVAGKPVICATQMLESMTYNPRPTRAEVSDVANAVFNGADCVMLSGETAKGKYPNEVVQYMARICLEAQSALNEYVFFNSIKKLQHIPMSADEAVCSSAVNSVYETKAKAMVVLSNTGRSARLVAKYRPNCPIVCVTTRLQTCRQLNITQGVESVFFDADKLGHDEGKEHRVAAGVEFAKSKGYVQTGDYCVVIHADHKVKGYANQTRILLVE
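ATP generated from ADP (0.1 mM) and PEP (0.5 mM) by 0.1 nM LmPK over 1 h at room temperature (pH 7.2 imidazole buffer) was detected by coupled luciferase luminescence. Values were normalized to uninhibited and no-enzyme wells.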
* hit, by the source's call; u = inconclusive; x = no result given; [ ] = remark or other dose. Shown are actives, neighbours in structure and some others; about 3.5% of the full set was active somewhere. Unless noted, the call rests on the fitted dose curve; in most records, active means well fitted curve in the direction sought with a large enough effect; inconclusive means small, poorly fitted or top-dose-only effect, or another doubt; inactive means no such curve, though single readings can be large; an effect the other way counts as inactive or inconclusive. Potency means the concentration at half of the fitted maximal effect.

SMILES | FBPA Giardia inh | RE007 growth inh | Tb PYK inh | Sm TGR inh | NS1 function inh | LmPK inh
Oc1ccc(-c2n[nH]c(=S)n2Cc2ccccc2)cc1 | -4.9% | 14.2% | u | 1.7% | -18.6% | 8.91µM*
Cc1cc2nc(-c3cccnc3SCC(=O)NC3CC3)[nH]c2cc1C | u | x | x | -1.8% | x | 14.1µM*
N#CC1=C(N)OC2=C(CN(Cc3ccccc3)C/C2=C\c2cccnc2)C1c1cccnc1 (stereo not drawn) | u | 17.1% | 0.3% | 22.4µM* | 8.0% | 1.3%
CCCCn1c(N)c(N(CCOC)C(=O)c2cc(-c3ccco3)nc3ccccc23)c(=O)[nH]c1=O | x | -0.4% | -7.6% | 25.1µM* | x | x
CN1C(=O)CC(N2CCN(C(=O)CN3CCCC3)CC2)C1=O (stereo not drawn) | 4.6% | -3.5% | -3.9% | -4.3% | 2.6% | 4.7%
CCc1ccc(NCCC(=O)c2ccc(Br)cc2)cc1 | 1.3% | 4.1% | 5.6% | 12.6µM* | 0.5% | 2.9%
CCOC(=O)/C=C/C(=O)OCC(=O)Nc1ccc(Cl)cc1Cl | -0.4% | -6.0% | -0.7% | 11.2µM* | x | 3.4%
COCCNC(=O)c1ccc(C2SCC(=O)N2Cc2ccco2)cc1 (stereo not drawn) | -4.9% | -4.7% | -16.9% | 22.4µM* | 4.1% | 0.8%
Cc1c(NC(=O)C(C)(C)Oc2ccc(Cl)cc2)cccc1-c1nc2ccccc2o1 | x | x | 3.1% | -4.0% | x | x
COP(=O)(Cc1ccc(C#N)o1)OC | 2.3% | 9.5% | 0.6% | 22.4µM* | 4.7% | 2.6%
OC(c1ccc(F)cc1)(C1CCCCC1)C(CN1CCOCC1)c1ccccc1 (stereo not drawn) | -16.6% | 0.7% | -3.6% | 89.1µM* | -61.9% | 12.5%
Cc1ccc(CCNC(=O)CN2CCN(Cc3ccc(Cl)cc3)C2=O)cc1 | x | x | -0.8% | 4.4% | x | x
Cc1sc(NC(=O)c2ccco2)c(C(c2cccnc2)N2CCN(C)CC2)c1C (stereo not drawn) | 10.4% | -29.0% | -7.0% | 35.5µM* | -11.4% | 6.4%
CCOC(=O)N1CCN(C(=O)CCCCCn2c(=S)[nH]c3ccsc3c2=O)CC1 | u | -6.4% | -0.1% | -0.1% | x | -2.0%
COC(=O)[C@@H]1C[C@@H]2CC[C@@H](O)C[C@@H]2N1Cc1ccccc1OS(=O)(=O)c1ccc(C)cc1 | -6.4% | 1.2% | 0.9% | 28.2µM* | -0.4% | 3.3%
NC(N)=N[C@@H](CCC(=O)O)C(=O)O | -3.4% | x | x | x | -7.6% | x
CCC(=O)N1CCc2cc(Br)cc(S(=O)(=O)CCC(=O)Nc3cccc(Cl)c3)c21 | x | x | -2.0% | u | x | x
COc1cc(/C=N/NC(=O)CN2CCOCC2)ccc1OCc1ccccc1 | 0.3% | -6.8% | -0.2% | -9.0% | -28.1% | -3.3%
Cc1csc(CN(C)C(=O)CC2C(=O)NCCN2Cc2ccc(Cl)c(F)c2)n1 (stereo not drawn) | -15.3% | -8.6% | -7.9% | 44.7µM* | 23.1% | -4.1%
CN1CCc2nc(N)nc(-c3nc(N)nc4c3CN(C)CC4)c2C1 | x | x | x | x | -0.4% | x
COCCCNC(=O)c1ccc(Cn2c(=O)c3ccccc3n(CC(N)=O)c2=O)cc1 | x | x | -8.3% | -2.4% | x | x
CCCCn1c(N)c(N(CC(C)C)C(=O)C2=NN(c3ccccc3)C(=O)CC2)c(=O)[nH]c1=O | x | -16.0% | 4.6% | 89.1µM* | x | x
C=CCOC(=O)/C=C/NC(=O)/C=C/C=C/CCCCCCCC(C)O (stereo not drawn) | 0.3%[12.9 µM] | x | x | x | x | x
O=C(CSc1nc2ncccc2[nH]1)NCc1ccco1 | x | -13.9% | 0.6% | u | 9.7% | 11.9%
O=c1c2ccccc2nc(CSc2nnnn2-c2ccccc2)n1-c1ccccc1Cl | 6.9% | 4.3% | -3.4% | -6.1% | 21.6% | 5.1%
SMILES | FBPA Giardia inh | RE007 growth inh | Tb PYK inh | Sm TGR inh | NS1 function inh | LmPK inh
Oc1ccc(/C=N/n2c(-c3ccccc3)n[nH]c2=S)cc1Br | -14.6% | 0.4% | 0.9% | -23.1% | 9.8% | u
CNc1nc2c(c(=O)n(C)c(=O)n2C)n1CC(O)COc1ccc(OC)cc1 (stereo not drawn) | x | x | -7.1% | -2.4% | x | x
CNS(=O)(=O)c1cn(CC(=O)N2CCN(c3ccc(C)cc3C)CC2)cc1S(=O)(=O)NC | x | x | 0.9%[15.4 µM] | 2.9% | x | x
CCCc1[nH]nc2c1C(c1cc(OC)cc(OC)c1)C(C#N)=C(N)O2 (stereo not drawn) | -28.2% | -6.1% | -8.1% | 25.1µM* | -0.3% | 2.4%
O=[N+]([O-])c1ccc2nc(-c3ccccc3)cc(-c3ccccc3)c2c1 | 1.5% | -11.7% | -1.0% | 4.8% | 10.5% | 5.6%
C=CCc1c(C)[nH]c2c(OC)cccc2c1=S | -27.1% | 0.4% | u | 2.6% | -0.1% | 2µM*
COc1cccc(CNS(=O)(=O)c2ccc(S(=O)(=O)N3CCCC3)cc2)c1 | 7.92µM* | 18.3% | -2.9% | 44.7µM* | 3.8% | u
NC(=O)/C=C\C(=O)Nc1cccc(C(F)(F)F)c1 | 3.9% | 17.8µM* | -3.3% | 3.55µM* | -243.0% | -2.0%
Cc1cccc(NC(=O)Cn2nnc(C(=O)Nc3ccccc3Br)c2N)c1C | x | x | 0.0% | -3.2% | x | x
CCc1cc(=O)[nH]c(SCc2nc(-c3ccc(C(F)(F)F)cc3)no2)n1 | x | x | -6.6% | -2.0% | x | x
Cc1ccc(CNC(=O)C2CCCN(c3nnc(-n4c(C)ccc4C)s3)C2)cc1 (stereo not drawn) | x | x | -8.2% | u | x | x
O=C(c1nc2n(n1)C(c1ccc(Cl)cc1)C=C(c1ccccc1)N2)N1CCOCC1 (stereo not drawn) | -7.9% | -8.5% | -1.5% | 10µM* | -13.2% | 7.9%
O=C(/C=C/c1cccnc1)c1ccc(O)cc1 | 0.5% | -2.5% | -5.3% | 44.7µM* | 3.4% | -13.3%
COc1cc(/C=N/n2c(-c3ccccc3)n[nH]c2=S)cc(OC)c1O | -15.0% | 7.9% | u | 31.6µM* | 6.2% | -11.8%
Cc1ccccc1-c1cc(C(=O)NCc2ccco2)n(CC2CC(c3cccnc3)=NO2)n1 (stereo not drawn) | x | -4.5% | 4.3% | 17.8µM* | x | x
CC[C@@H](CO)NC(=O)[C@@H]1C=C2c3cccc4c3c(cn4C)C[C@H]2N(C)C1 | u | -13.5% | 1.7% | 8.91µM* | 22.7% | -2.3%
CCC(=O)Oc1ccc(C/C(=N\O)c2ccc(O)cc2O)o1 | 0.5% | 12.8% | -12.2% | 7.94µM* | u | 9.3%
Cc1ccc2occ(C(c3nnnn3C3CCCC3)N3CCN(C(=O)c4ccco4)CC3)c(=O)c2c1 (stereo not drawn) | -0.3% | 14.0% | -2.3% | 17.8µM* | -6.1% | -2.7%
COc1ccc(-c2cc3c(=O)n(CC(=O)Nc4cc(C)ccc4C)ccn3n2)cc1 | x | x | -6.3% | -0.1% | x | x
COCCN(C(=O)c1cc(-c2ccco2)nc2ccccc12)c1c(N)n(Cc2ccccc2)c(=O)[nH]c1=O | x | 5.0% | -2.8% | x | x | x
O=C(Cn1c(=O)n(Cc2ccco2)c(=O)c2c3c(sc21)CCCCC3)c1ccccc1 | -1.4% | -15.9% | -1.8% | 35.5µM* | u | 0.1%
